Bioassay records deposited in PubChem by several laboratories.
Sampled rows, rich in hits. Any-hit rate of the full collection: about 4%.
Mtb FBA inh: Mtb FBA enzyme inhibitors, primary screen, biochemical, fluorescence, strain H37Rv; purified M. tuberculosis FBA, fluorescence read-out; inhibition, % at 1 µM; hit rate 2.3% among 360,000; in the data active = inhibition above about 27%;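 also: 0% = vehicle and 100% = reference inhibitor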
Mtb bLac sens: beta-lactam sensitization of Mtb H37Rv, H37Rv | M. tuberculosis H37Rv growth with meropenem, percent inhibition | AID 434955, 2010 | inhibition, % at 25 µM | hit rate 0.27% among 330,000; call rule not given here;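 also: growth measured after seven days incubation then overnight dye step; 0% = bacteria only wells and 100% = bacteria with antibiotic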
GDH-TPI inh: GDH-TPI coupling enzyme inhibitors, primary screen, artefact control for M. tuberculosis FBA inhibitor project, biochemical, absorbance, full deck. GDH-TPI coupled enzyme counterscreen, NADH absorbance. inhibition, % at 4.8 µM. hit rate 1.2% among 360,000. AID 588335, 2011; in the data active = inhibition above about 30%;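 also: 0% = DMSO wells and 100% = wells lacking the enzyme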
UGM FP inh: M. tuberculosis UGM enzyme inhibitors, primary screen, biochemical, fluorescence polarization, single point; UDP-galactopyranose mutase (Mycobacterium tuberculosis (strain ATCC 25618 / H37Rv)), …; purified UGM, fluorescence polarization probe displacement; inhibition, % at 10 µM; hit rate 0.06% among 320,000; AID 504406, 2011; in the data active = inhibition above about 10%, passing the limit was not always enough
RecA intein inh: Mtb RecA intein splicing inhibitors, primary screen, biochemical, fluorescence, HTS; cell-free RecA intein splicing; inhibition, % (no concentration beside the values); hit rate 0.75% among 290,000; in the data active = inhibition above about 30%;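 also: 0% = vehicle wells and 100% = reference inhibitor control wells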
Rv3671c inh: Rv3671c serine protease inhibitors, primary screen, biochemical, fluorescence polarization, M. tuberculosis H37Rv; AID 2606, 2010; inhibition, % at 5.96 µM; hit rate 0.048% among 320,000; in the data active = inhibition above about 38%;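 also: extracellular domain of Rv3671c used as enzyme; 0% = enzyme with DMSO and 100% = no enzyme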
Target sequence (P9WHR9 whole entry, looked up, the tested form may be a part): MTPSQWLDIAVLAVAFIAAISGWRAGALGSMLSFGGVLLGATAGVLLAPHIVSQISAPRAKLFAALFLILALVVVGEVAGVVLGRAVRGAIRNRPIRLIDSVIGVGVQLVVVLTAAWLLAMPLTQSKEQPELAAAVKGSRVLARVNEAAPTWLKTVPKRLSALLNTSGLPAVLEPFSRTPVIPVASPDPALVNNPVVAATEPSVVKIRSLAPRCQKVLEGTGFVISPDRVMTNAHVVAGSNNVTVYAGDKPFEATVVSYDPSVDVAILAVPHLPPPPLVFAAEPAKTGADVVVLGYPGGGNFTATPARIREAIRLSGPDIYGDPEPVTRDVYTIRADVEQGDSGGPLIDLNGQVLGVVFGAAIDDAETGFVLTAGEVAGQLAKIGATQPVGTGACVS
Active calls of the source: *; ? = inconclusive; / = no result shown; + = active, no number.

SMILES	Mtb FBA inh	Mtb bLac sens	GDH-TPI inh	UGM FP inh	RecA intein inh	Rv3671c inh
Clc1ccccc1CN1CCN(/N=C/C=C/c2ccco2)CC1	-1	-6	42*	-1	5	-13
O=S(=O)(/C=C/c1cccc(Br)c1)N1CCOCC1	1	2	4	1	0	4
Cc1ccc(Cn2ccc(-c3cnc(-c4ccccc4)s3)n2)cc1	52*	23	26	3	-2	-7
CN(C)Cc1c(O)ccc2c(=O)c(-c3ccccc3Cl)c(C(F)(F)F)oc12	2	1	36*	-1	/	-8
COC(=O)C[C@@H]1C[C@@H]2c3cc(NC(=O)Cc4ccncc4)ccc3O[C@@H]2[C@@H](CO)O1	0	/	-4	/	/	/
Cc1ccc(C)c(C(=O)OCC(=O)Nc2cccc(S(=O)(=O)N3CCCCC3)c2)c1	-3	0	-11	0	/	-161
N=c1oc2ccc3ccccc3c2cc1-c1nc(-c2ccccc2)cs1	1	8	-10	4	-9	-2
CC(C)(C)OC(=O)N1CCCC(C(=O)Nc2ccc(C(=O)N3CCOCC3)cc2)C1 (stereo unspecified)	-1	9	-3	-2	/	-3
COc1ccc(-c2nc3c(-c4ccccc4)cnn3cc2C)cc1F	2	9	12	0	0	-17
OC[C@@H]1CN(Cc2ccc(F)cc2)C[C@H](n2cnc3c(N4CCCC4)ncnc32)O1	-3	/	1	/	/	/
Cc1ccc2[nH]c3c(=O)n(N)c(=O)[nH]c3c2c1	119*	-12	10	-1	1	-4
CC(C)N1CCN(c2ccncc2S(=O)(=O)N2CCN(C)CC2)CC1	1	/	-1	/	/	/
CCOC(=O)C1(Cc2cccc(Cl)c2)CCCN(C(=O)CN2C(=O)CSC2=O)C1 (stereo unspecified)	4	-2	-2	2	4	-3
CN(C)/C=C1\N=C(c2ccc3c(c2)OCO3)OC1=O	6	14	53*	3	1	-2
COc1cc(OC)c2c(=O)cc(-c3ccccc3)oc2c1	16	7	15	0	1	-12
COc1ccc(-n2nc(N)c(C(N)=O)n2)cc1	+	-5	13	2	-8	-1
CN(C)/C=C1\N=C(c2ccccc2)OC1=O	-3	0	35*	-2	-2	-1
CN=CC1=C(O)c2ccccc2C1=O	2	2	35*	1	-2	-4
Cc1ccc(C2CC(c3ccccc3)=NN2C(=O)CSc2nnc(-c3ccc(Cl)cc3)o2)o1 (stereo unspecified)	0	13	5	-3	1	-1
COc1cc(C(=O)C(=O)c2ccc(O)c(OC)c2)ccc1O	-2	-6	35*	-2	5	7
COc1ccc(OC)c2c(=O)cc(C(=O)O)[nH]c12	5	-4	21	2	0	0
O=C(Cc1ccc(Br)cc1)N/N=C/c1ccc(-c2cccc(C(=O)O)c2)o1	7	-1	62*	0	-1	3
CCCn1cc(S(=O)(=O)c2ccccc2)c(=O)c2cc(F)c(N3CCN(C)CC3)cc21	12	20	4	-2	1	-1
OCCCc1nc2n(n1)C(c1ccccc1Cl)C=C(c1cccs1)N2 (stereo unspecified)	55*	-2	13	1	/	-9
CCN1c2ccccc2-c2nc3ccccc3n2C1c1cccs1 (stereo unspecified)	+	?	7	0	-28	4
SMILES	Mtb FBA inh	Mtb bLac sens	GDH-TPI inh	UGM FP inh	RecA intein inh	Rv3671c inh
O=C(/C=C\Nc1ccc(S(=O)(=O)Nc2ncccn2)cc1)c1cccc2ccccc12	4	-1	55*	-5	-2	0
Cc1ccc(N2C(=O)C3CCCN3C2=S)cc1Cl (stereo unspecified)	152*	1	-3	2	-1	-6
COc1ccc(-c2cc(=O)c3cc(OC)ccc3[nH]2)cc1	76*	-10	3	-1	-1	2
Cn1c(NC(=O)c2ccccc2F)c(-c2cccs2)c(=O)c2ccccc21	0	3	43*	-1	-1	-5
C[C@@H](NS(=O)(=O)c1cc(Cl)ccc1F)[C@H](O)c1ccccc1	1	/	8	/	/	/
CCc1ccc2[nH]c(=O)c(C3C(C#N)=C(N)Oc4c3ccc3cccnc43)cc2c1 (stereo unspecified)	2	10	25	0	13	-3
Cc1cccc2nc(=S)n(C(=O)c3ccco3)n12	0	-14	27	2	0	-5
COc1ccc(-c2cc(-c3ccccc3)nc3ncnn23)cc1	+	-1	25	0	-2	4
CCOC(=O)c1nnn(-c2ccccc2C#N)c1C	-1	-3	-6	1	-2	1
CC(=O)Nc1nc2n(n1)C(c1ccccc1)C=C(c1ccccc1)N2 (stereo unspecified)	50*	2	6	-1	-449	-3
C/C(=N\NC(=O)c1cccc2ccccc12)c1ccccn1	0	/	10	/	-1	/
CCC(=O)Nc1cccc(-c2nc3ccccc3o2)c1	11	4	0	-2	1	6
COC(=O)c1sc(=S)n(Cc2ccccc2)c1C	5	-2	46*	2	1	-7
Cc1ccc(S(=O)(=O)ON2C(=O)c3ccccc3C2=O)c(C)c1	40*	1	8	-2	/	5
COc1ccccc1/C=C1\SC(=O)N(CC(=O)N(C)C2CCS(=O)(=O)C2)C1=O (stereo unspecified)	-1	4	31*	-2	0	7
COc1ccc(CN(C(=O)CSc2nnc(-c3ccccc3C)o2)c2ccc(F)cc2)cc1	+	54	-16	2	40*	-11
O=C(COC(=O)COc1ccc(Cl)cc1Br)NC1CCCC1	-3	/	2	/	/	/
CCOC(=O)C(C)N1N=C(/C=C/c2ccc(C)cc2)CCC1=O (stereo unspecified)	-4	-14	39*	2	7	9
Cc1cc(OCC(=O)Nc2ccc(S(=O)(=O)N3CCN(C)CC3)cc2)ccc1Cl	141*	1	1	-3	4	-2
CCCc1nc2ccccc2c(=O)n1/N=C/c1ccc(O)cc1	-2	-5	35*	-1	-3	-10
COCC1CCCN(C(=O)c2ccc3oc(Cc4ccc(Cl)cc4)nc3c2)C1 (stereo unspecified)	-2	45	2	0	5	5
Cc1c(CC(=O)O)c(=O)oc2cc3c(cc12)CCC(C)(C)O3	+	2	25	0	-2	5
CC(=O)c1cc(F)c(N2CCN(C(=O)C(C)(C)C)CC2)cc1C	1	-12	5	-1	-2	1
